Test systems include SR leukemia; RPMI-8226 leukemia; OVCAR-8 ovarian; OVCAR-5 ovarian; OVCAR-4 ovarian; SK-OV-3 ovarian; IGROV1 ovarian; OVCAR-3 ovarian; HS 578T breast; NCI/ADR-RES ovarian; T-47D breast; BT-549 breast; MDA-MB-435 melanoma; SW-620 colon; MCF7 breast; HCT-116 colon; HCC-2998 colon; KM12 colon.
What all share (experiment): NCI-60 one-dose screen, 48 h (100 = growth as untreated, 0 = no growth, -100 = all killed)
Details in all cases: 10 µM unless noted

Structures are written as SMILES. About 83,000 compounds went through this panel and 20% of them were active in at least one assay; those are over-represented in the sample as a whole.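 Each cell line was grown in a 96-well plate and treated with one concentration of compound for 48 hours. Values below 10 were considered active.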 Values without a mark were called inactive. Calls of active or inactive are those of the source.

Consider 9 molecules from PubChem BioAssay (NCI).

Consider `COc1ccc2[nH]c(C(=O)OCc3ccc4c(Cl)cc(Cl)c(O)c4n3)cc2c1`, for which the growth in the experiment on SR leukemia is -12.5% (active); in the experiment with RPMI-8226 leukemia, -34.6% (active); in the experiment on OVCAR-8 ovarian, -31.2% (active); in the experiment on OVCAR-5 ovarian, -71.8% (active); in the experiment with OVCAR-4 ovarian, -57.5% (active); with SK-OV-3 ovarian, 68.8%. In addition, the growth in the experiment with IGROV1 ovarian was -92.4% (active); in the experiment on OVCAR-3 ovarian, -90% (active); in the experiment on HS 578T breast, -16.1% (active); in the experiment on NCI/ADR-RES ovarian, -58.9% (active); in the experiment with T-47D breast, -65.9% (active); in the experiment with BT-549 breast, -88.3% (active). Further, the growth with MDA-MB-435 melanoma is -85% (active); with SW-620 colon it was -68.2% (active); with MCF7 breast it was -21.3% (active); in the experiment on HCT-116 colon, -92.3% (active); in the experiment on HCC-2998 colon, -39.7% (active); with KM12 colon, -31% (active).
Take `Cc1c(C(=N)C(C#N)C#N)c(=N)oc2c1ccc1ccccc12`: the growth is 26.1% with SR leukemia; 44.7% with RPMI-8226 leukemia; 80.8% in the experiment with OVCAR-8 ovarian; 104% in the experiment on OVCAR-5 ovarian; 95.3% in the experiment with OVCAR-4 ovarian; 104% with SK-OV-3 ovarian. For the same molecule, the growth in the experiment with IGROV1 ovarian was -2.09% (active); in the experiment on OVCAR-3 ovarian, 95.5%; in the experiment on HS 578T breast it was 69.8%; in the experiment with NCI/ADR-RES ovarian it was 83.8%; in the experiment with T-47D breast, 71.9%; in the experiment on BT-549 breast it was 73.9%. In addition, the growth is 83.6% in the experiment with MDA-MB-435 melanoma; 92.2% in the experiment with SW-620 colon; 57.9% in the experiment on MCF7 breast; 79.6% in the experiment with HCT-116 colon; 80.3% with HCC-2998 colon; 101% with KM12 colon.
In the case of `Cc1nc2c3c(ncn2n1)Oc1c(c(=O)[nH]c2ccccc12)C3c1ccc(Cl)cc1` (configuration not stated), the growth with SR leukemia is 100%; in the experiment with RPMI-8226 leukemia it was 86.2%; in the experiment with OVCAR-8 ovarian, 97.3%; with OVCAR-5 ovarian, 101%; in the experiment with OVCAR-4 ovarian, 97%; in the experiment with SK-OV-3 ovarian, 116%. Moreover, the growth is 89.3% in the experiment on IGROV1 ovarian; 99.2% in the experiment with OVCAR-3 ovarian; 99.7% in the experiment on HS 578T breast; 94.7% with NCI/ADR-RES ovarian; 86% with T-47D breast; -52.7% (active) with BT-549 breast. Moreover, the growth with MDA-MB-435 melanoma is 102%; with SW-620 colon, 95.4%; in the experiment on MCF7 breast, 91.6%; with HCT-116 colon, 88.8%; in the experiment on HCC-2998 colon it was 102%; in the experiment with KM12 colon, 99.2%.
For the molecule `CCO/C=N/C1=C(C#N)C(c2ccc(Cl)cc2)c2c(c3ccccc3n(C)c2=O)O1` (configuration not stated), the growth in the experiment on SR leukemia was 22.7%; with RPMI-8226 leukemia, 88.1%; in the experiment with OVCAR-8 ovarian, 86.3%; in the experiment on OVCAR-5 ovarian, 85.1%; with OVCAR-4 ovarian, 68.6%; in the experiment on SK-OV-3 ovarian, 81.8%. For the same molecule, the growth in the experiment with IGROV1 ovarian was 59.1%; in the experiment with OVCAR-3 ovarian, 64.3%; with HS 578T breast it was 65.5%; in the experiment with NCI/ADR-RES ovarian it was 57.3%; with T-47D breast, 65.1%; with BT-549 breast it was 81.4%. Further, the growth in the experiment with MDA-MB-435 melanoma was 1.36% (active); with SW-620 colon, 52.1%; in the experiment on MCF7 breast it was 41.7%; in the experiment with HCT-116 colon, 66.5%; in the experiment on HCC-2998 colon, 84.5%; with KM12 colon it was 69.1%.
Take `O=C(Nc1ccc(NCCN2CCOCC2)nc1)c1ccc([N+](=O)[O-])cc1`: the growth is 113% in the experiment with SR leukemia; 107% with RPMI-8226 leukemia; 96.2% in the experiment on OVCAR-8 ovarian; 105% in the experiment with OVCAR-5 ovarian; 103% in the experiment with OVCAR-4 ovarian; 107% in the experiment on SK-OV-3 ovarian. Further, the growth with IGROV1 ovarian is 121%; in the experiment with OVCAR-3 ovarian, 114%; in the experiment on HS 578T breast it was 104%; in the experiment on NCI/ADR-RES ovarian, 105%; with T-47D breast, 107%; with BT-549 breast, 98.6%. In addition, the growth was 97.8% in the experiment with MDA-MB-435 melanoma; 104% in the experiment with SW-620 colon; 89.2% with MCF7 breast; 97.2% in the experiment on HCT-116 colon; 101% with HCC-2998 colon; 104% with KM12 colon.
As for `COc1ccc(/C(C#N)=C/c2cc(OC)c(OC)c(OC)c2)cc1`, the growth was 11.8% in the experiment on SR leukemia; 31.2% in the experiment with RPMI-8226 leukemia; 57.4% in the experiment with OVCAR-8 ovarian; 65.6% with OVCAR-5 ovarian; 87.8% with OVCAR-4 ovarian; 47.6% with SK-OV-3 ovarian. For the same molecule, the growth is 44.9% with IGROV1 ovarian; 36.1% in the experiment with OVCAR-3 ovarian; 91.4% with HS 578T breast; 20.7% in the experiment with NCI/ADR-RES ovarian; 44.1% with T-47D breast; 40.7% with BT-549 breast. In addition, the growth was -48.8% (active) in the experiment with MDA-MB-435 melanoma; 26.3% in the experiment with SW-620 colon; 18.6% in the experiment with MCF7 breast; 20.2% in the experiment with HCT-116 colon; 72% in the experiment with HCC-2998 colon; 29.3% in the experiment on KM12 colon.
On to `OB(O)c1cccc(-c2nc3ccc4[nH]ncc4c3c3c2CCCC3)c1F`, for which the growth in the experiment with SR leukemia is 48.7%; in the experiment with RPMI-8226 leukemia, 50.7%; with OVCAR-8 ovarian, 52.8%; in the experiment on OVCAR-5 ovarian, 75.1%; in the experiment on OVCAR-4 ovarian, 76.4%; in the experiment with SK-OV-3 ovarian, -10.7% (active). For the same molecule, the growth in the experiment on IGROV1 ovarian was 41.1%; in the experiment with OVCAR-3 ovarian it was 62.5%; with HS 578T breast it was 24.9%; in the experiment on NCI/ADR-RES ovarian it was 53.7%; with T-47D breast it was 54.1%; in the experiment with BT-549 breast, 30.2%. Further, the growth in the experiment on MDA-MB-435 melanoma is 44.4%; in the experiment with SW-620 colon, 35.1%; with MCF7 breast it was 62.5%; in the experiment on HCT-116 colon, 20.9%; in the experiment on HCC-2998 colon it was 71.4%; in the experiment on KM12 colon, 28.7%.
On to `CCCCOc1ccc(/C=C2/SC(N3CCCC3)=NC2=O)cc1`, for which the growth with SR leukemia is 91.1%; in the experiment on RPMI-8226 leukemia it was 84.8%; in the experiment on OVCAR-8 ovarian, 99.7%; with OVCAR-5 ovarian, 90.1%; in the experiment on OVCAR-4 ovarian, 80.6%; in the experiment on SK-OV-3 ovarian it was 96.9%. The growth in the experiment with IGROV1 ovarian is 95.1%; with OVCAR-3 ovarian, 106%; in the experiment with HS 578T breast, 116%; in the experiment on NCI/ADR-RES ovarian, 90.8%; with T-47D breast it was 65.9%; with BT-549 breast it was 90.9%. In addition, the growth was 95.6% in the experiment on MDA-MB-435 melanoma; 99.9% in the experiment on SW-620 colon; 107% with MCF7 breast; 92.2% with HCT-116 colon; 109% in the experiment with HCC-2998 colon; 99.5% with KM12 colon.
With `COc1ccc(-c2nc(N3CCCC3=O)sc2Br)cc1OC`, the growth was 88.9% with SR leukemia; 109% with RPMI-8226 leukemia; 103% with OVCAR-8 ovarian; 99.2% in the experiment on OVCAR-5 ovarian; 98.2% in the experiment on OVCAR-4 ovarian; 115% in the experiment on SK-OV-3 ovarian. The growth with IGROV1 ovarian was 113%; with OVCAR-3 ovarian it was 111%; in the experiment with HS 578T breast, 100%; with NCI/ADR-RES ovarian, 104%; with T-47D breast it was 89.2%; with BT-549 breast, 93.2%. The growth in the experiment on MDA-MB-435 melanoma is 93.5%; in the experiment on SW-620 colon, 102%; with MCF7 breast it was 96.9%; with HCT-116 colon it was 97.4%; with HCC-2998 colon, 108%; in the experiment with KM12 colon, 92.7%.
